Screens: PubChem BioAssay, University of Kansas High Throughput Screening Laboratory
Only a selection was taken, and hits are over-represented in it overall.
Pf apPOL inh: Pf-apPOL DNA polymerase inhibition. Recombinant Pf-apPOL, molecular beacon fluorescence, 1.5 h. inhibition, % at 10 µM. actives 0.25% (n = 210,000). AID 1794808
mHTT-CaM PPI inh: inhibitors of human mutant huntingtin-calmodulin interaction. actives 3.6% (n = 190,000). AlphaScreen His-mHTT/GST-CaM binding, luminescence. P42858. inhibition, % at 15 µM;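 also: 0% = both proteins with DMSO and 100% = one protein alone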
* = called active by the depositor; . = no result given; ! = a repeat was not active. Rule as the data show it: active = inhibition above about 50%; inactive = the rest.

SMILES	Pf apPOL inh	mHTT-CaM PPI inh
O=c1ccc2c(Cl)cc(Cl)c(O)c2[nH]1	-3.4	11.9
CCCC(=O)NC(c1ccc(OC)cc1)c1cc(Cl)c2cccnc2c1O (stereo not drawn)	10.6	25.0
Nc1ccc(C(=O)N2CCCCC2)cc1	-1.1	-14.3
Cc1ccc2nc(CCC(=O)NCc3cc(F)cc(F)c3)n(C)c(=O)c2c1	2.6	-7.5
OC1(c2ccccc2)CCN(Cc2ccccc2)C1 (stereo not drawn)	-3.8	-3.6
CC1=C(C#N)C(=O)N(CCCO)C(=O)/C1=C\c1ccc(-c2cc(C)c(C)cc2[N+](=O)[O-])o1	1.6	79.0*
COC(=O)c1sc2scc(C)c2c1C	63.6*!	.
COc1ccc(C=C2Oc3c(ccc4c3CN(Cc3ccncc3)CO4)C2=O)cc1	-22.2	58.1*
CC(=O)N1CCc2cc(Br)cc(S(=O)(=O)NCC3CCCO3)c21 (stereo not drawn)	-0.5	1.0
Cc1[nH]c2ccccc2c1C(Nc1ccccc1F)c1ccccn1 (stereo not drawn)	-13.3	23.8
COc1ccc(OC)c(NC(=O)c2c(N)sc3c2CCCCC3)c1	-4.1	64.5*
Cc1ccccc1-c1ccc(CN2C(C)C(=O)N(Cc3cn(Cc4ccco4)nn3)CCS2(=O)=O)cc1 (stereo not drawn)	-2.4	91.9*
Cc1nc(C)c(Cc2ccc(Cl)cc2)c(N2CCN(S(C)(=O)=O)CC2)n1	-2.8	22.1
CSC(=CC(=O)c1sc2scc(C)c2c1C)SC	-7.7	.
COc1ccc(CNC(=O)C2CC(=O)N(CCc3c[nH]c4ccc(F)cc34)C2)cc1 (stereo not drawn)	-4.1	17.8
NS(=O)(=O)c1ccc(NC(=O)CCC2CCCCC2)cc1	3.1	-6.0
Cc1ccc(C2CCCN2C(=O)NCc2ccc(F)cc2)cc1 (stereo not drawn)	-1.5	-5.2
Cc1[nH]c2ccccc2c1C(Nc1ccccn1)c1ccc([N+](=O)[O-])cc1 (stereo not drawn)	-1.1	97.1*
CC1=CC(=NS(=O)(=O)c2ccc(Cl)cc2)C(C)=CC1=O	-1.6	65.0*
CC(C)c1ccc(S(=O)(=O)N2CCN(C)c3ccccc32)cc1	2.0	41.0
Cc1oc2ccn(Cc3ccc(F)cc3)c(=O)c2c1C(=O)NC(C)C	-5.4	80.4*
COc1ccc(-c2nc(NC(=O)c3ccc(C#N)cc3)sc2C)cc1	3.5	-20.2
O=C(Nc1ccc(F)cc1F)c1n[nH]c(=O)c2ccccc12	-1.6	1.0
COc1cccc(CNC(=O)C2(C)CCCN(C(=O)COc3ccc(F)cc3)C2)c1 (stereo not drawn)	3.5	11.4
COc1ccc(NC(=O)C2CC2)c2ncccc12	-1.5	10.6
SMILES	Pf apPOL inh	mHTT-CaM PPI inh
O=S(=O)(c1ccccc1)c1nc(-c2ccccc2)oc1N1CCOCC1	-2.9	1.0
Cc1ccc(CN2C(=O)NC3(CCN(C(=O)COc4ccc(C)cc4)CC3)C2=O)cc1	-10.5	14.6
CC(=O)Nc1cccc(OCC(=O)Nc2ccc(F)cc2)c1	2.5	3.0
COc1ccccc1NC(=O)c1noc2c1CCCC2	-3.0	-12.4
COCCNC(=O)c1cnn2c(C)c(Cc3cccc(Br)c3)c(C)nc12	-9.4	63.0*
COc1ccccc1NS(=O)(=O)c1ccc2[nH]c3c(c2c1)CCCC3	-0.9	81.2*
COc1ccc(CN2CCOCC2)cc1	-0.1	-3.7
CCOc1c(Br)cc(/C=C2\C(=O)NN(c3ccc(F)c(Cl)c3)C2=O)cc1OC	1.1	81.0*
Cc1cccc(N2CCN(Cc3cc(=O)[nH]c(C(C)C)n3)CC2)c1	-1.4	1.9
CC1=NN(c2ccc(C(=O)O)cc2)C(=O)/C1=C/c1ccc(N(C)C)cc1	-3.8	4.0
Cc1ccccc1-n1c(=O)n(CC(C)C)c(=O)c2c1ncn2Cc1ccc(F)cc1	-6.7	75.1*
Cc1ccc[n+](C2C(c3ccc([N+](=O)[O-])cc3)C(C#N)=C(S)NC2(O)C2CC2)c1 (stereo not drawn)	-0.8	84.0*
COc1ccc(N=C2SC(C(=O)N3CCN(c4ccc(F)cc4)CC3)CC(=O)N2C)cc1 (stereo not drawn)	-8.3	51.0*
O=C(CN1C(=O)C(c2ccc(F)cc2)=NC12CCCCC2)Nc1ccc(F)cc1	-5.5	11.7
CCN(CC)Cc1c(O)ccc2c1OC(=Cc1ccc(Br)cc1)C2=O	-114.5	57.5*
COCCc1nc(C2CCCN(Cc3cccs3)C2)n[nH]1 (stereo not drawn)	-1.9	-1.7
N=C1S/C(=C\c2ccccc2)C(=O)N1c1ccc(F)cc1	1.6	0.0
CCCCc1ccc(NC(=O)C(=O)NCCN2CCOCC2)cc1	-7.5	0.3
Cc1noc(-c2cccc(F)c2)c1C(=O)NCc1cccs1	-2.5	3.2
